Compounds with a hit are over-represented: about 3.5% of the library has one in this group of screens.
MITF inh: MITF inhibitors, primary screen, biochemical, AlphaScreen, human; AlphaScreen MITF homodimerization, bead proximity signal; 650,000 tested, 0.91% active; inhibition, % at 2.6 µM; Microphthalmia-associated transcription factor (Homo sapiens), O75030; AID 1259374, 2018; in the data active = inhibition above about 50%;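 also: 0% = vehicle wells with protein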
Target sequence (O75030 whole entry, looked up): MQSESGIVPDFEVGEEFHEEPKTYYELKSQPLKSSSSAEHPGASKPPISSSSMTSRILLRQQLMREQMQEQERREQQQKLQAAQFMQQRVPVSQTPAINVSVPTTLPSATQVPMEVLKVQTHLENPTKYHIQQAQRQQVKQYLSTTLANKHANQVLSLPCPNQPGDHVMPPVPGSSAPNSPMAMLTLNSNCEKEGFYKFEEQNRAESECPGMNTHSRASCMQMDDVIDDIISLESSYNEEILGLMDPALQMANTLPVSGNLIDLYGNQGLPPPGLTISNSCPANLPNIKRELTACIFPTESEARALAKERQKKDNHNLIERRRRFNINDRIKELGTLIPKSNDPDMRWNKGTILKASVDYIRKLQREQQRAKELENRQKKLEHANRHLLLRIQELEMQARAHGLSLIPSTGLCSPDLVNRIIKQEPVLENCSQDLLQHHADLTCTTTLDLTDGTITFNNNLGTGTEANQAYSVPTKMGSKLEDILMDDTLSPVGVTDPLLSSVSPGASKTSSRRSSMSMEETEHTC
GPR151 activ: activators of human GPR151, primary screen, cell-based, PathHunter beta-arrestin, luminescence. PathHunter beta-arrestin GPR151 cells. G-protein coupled receptor 151 (Homo sapiens), Q8TDV0. activation, % at 11.2 µM. 650,000 tested, 1% active; in the data active = activation above about 4.9%;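 also: 0% = median of compound wells and 100% = cells with positive control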
TEAD-YAP block: TEAD-YAP interaction inhibition, primary screen, TEAD-YAP interaction inhibitor project, luminescence, HEK-TIYL cells; TEAD-Gal4/YAP UAS-luciferase luminescence; inhibition, % at 9.12 µM; 640,000 tested, 1.4% active; in the data active = inhibition above about 32%;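 also: 0% = median of test compound wells and 100% = reference inhibitor wells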
FBW7 activator: FBW7 E3 ligase activators, primary screen, biochemical, AlphaScreen, human. F-box/WD repeat-containing protein 7 (Homo sapiens), Q969H0. AlphaScreen FBW7–phospho-cyclin E peptide binding, activator screen. 650,000 tested, 0.13% active. normalized activity (activation), % at 26.1 µM. AID 1259310, 2017; in the data active = normalized activity above about 1.9%;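 also: purified mutant Fbw7 with reduced substrate affinity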
An asterisk follows results filed as active; ! = not active in a repeat.

SMILES	MITF inh	GPR151 activ	TEAD-YAP block	FBW7 activator
FC(F)(F)c1cccc(CNc2ncnc3sccc23)c1	-13	4	46*	0
c1ccc(C(CCn2ccnc2)Nc2nncc(-c3ccc4c(c3)OCO4)n2)cc1 (configuration not stated)	6	-1	45*	0
CCCNc1nc(SC)nc2c1cnn2CCNC(=O)c1ccc(OC)cc1OC	2	1	36*	0
Cc1ccc(-n2c(C)cc(/C=C3/NC(=O)NC3=O)c2C)cc1	5	2	4	0
C=CCNCCOc1cc(C)cc(C(C)C)c1	-19	-1	-13	0
Nc1ccc(C(=O)OCC(=O)Nc2ccc(Br)cc2Br)cc1	-6	-1	-11	0
CN1CCN(C(c2ccc(F)cc2)c2ccc3cccnc3c2O)CC1 (configuration not stated)	33	0	84*	0
Cc1ccccc1CN1CCCC(C(=O)N2CCCCCC2)C1 (configuration not stated)	44	1	4	0
O=C(CSc1nc2ccccc2[nH]1)Nc1ccc2c(c1)OCO2	-1	2	-8	0
COc1ccc2c(c1)-c1cc(Cl)ccc1S(=O)(=O)N2S(=O)(=O)c1ccc(C)cc1	5	0	2	0
CN1CCC(NCc2ccccc2C(F)(F)F)CC1	-5	0	4	0
COc1ccc2c(c1)CC(c1nc3cc(-c4ccnc5[nH]ccc45)c(F)cc3[nH]1)CO2 (configuration not stated)	-7	1	50*	0
CCN(CC)S(=O)(=O)c1cccc(C(=O)N/N=C/c2cccc(O)c2O)c1	71*	1	5	-1
CCOc1ccc(C2Oc3c(Cl)cc(Cl)cc3C=C2[N+](=O)[O-])cc1OCC (configuration not stated)	24	0	64*	0
COc1ccc(C(=O)N/N=C(\C)CC(=O)Nc2ccccc2Br)cc1OC	-12	-2	41*	0
CC(=O)NC(CC(C)C)C(=O)NC(Cc1ccccc1)C(N)=O (configuration not stated)	6	0	-2	2.5*
O=C(N[C@H]1C[C@H]2C(=O)N[C@@H](Cc3ccccc3)C(=O)N2C1)c1cnn(-c2ccccc2)c1C(F)(F)F	-7	1	4	0
CC1CCc2c(sc3ncn4c(=O)n(Cc5ccccn5)nc4c23)C1 (configuration not stated)	11	-1	5	0
COc1ccc(/C=C/C(=O)OCC(=O)Nc2ccc3[nH]c(=O)[nH]c3c2)c(OC)c1	22	-1	15	0
COc1cc(CO)ccc1OCC(=O)NC(C)(C)C	-3	2	-7	0
O=C(NCc1ccccc1)c1noc2c1COc1ccccc1-2	-4	1	-8	0
Clc1ccc2nc(-c3ccc4c(c3)OCO4)cn2c1	-16	-9	73*	0
Cn1cc(-c2nc(Nc3ccc(-n4cnc(N5CCC(O)CC5)n4)cc3)ncc2Cl)cn1	24	-1	72*	0
Cc1ccc(N2C(=O)C3C4C=CC(C4)C3C2=O)c(C)c1 (configuration not stated)	1	-1	5	0
O=C(N/N=C/c1cc(Br)cc(Br)c1O)c1cccnc1	34	-2	33*	0
SMILES	MITF inh	GPR151 activ	TEAD-YAP block	FBW7 activator
Cc1ccc(-c2ncn(-c3ccc(Nc4ncc5cccc(-c6ccc(C)nc6)c5n4)cc3)n2)cn1	6	2	7	2.3*
COc1ccc(NC(=O)c2sc3nc4cc(C)ccc4cc3c2N)cc1OC	11	0	1	0
O=c1c2cc(F)ccc2[nH]c(=S)n1Cc1cccc(Cl)c1	8	-1	0	0
Cc1cc(=O)[nH]c(N/N=C/c2cc(Br)ccc2O)n1	65*	-2	7	0
COc1cc2oc(=O)cc(C)c2cc1C=O	12	-1	62*	0
CC1CCC(C(C)C)C(OC(=O)Cn2c(-c3ccccc3)[n+](C)c3ccccc32)C1 (configuration not stated)	4	1	83*	0
CCC(=O)NC(c1ccc(OC)cc1)c1cc([N+](=O)[O-])c2cccnc2c1O (configuration not stated)	55*	-2	-3	-1
COc1ccccc1-n1c(CNC(=O)c2cccs2)nnc1SCC(=O)Nc1cccc(C)c1	13	-1	6	0
CCc1ccccc1NC(=O)c1ccc(NCc2ccc(C)cc2)c([N+](=O)[O-])c1	1	4	57*	0
CC(C)OC(=O)c1c(-c2ccc(Br)cc2)csc1NC(=O)/C=C/C(=O)O	2	2	36*	0
Cc1ccc(/C=N/Nc2nncc(-c3ccccc3)n2)o1	-4	-1	-42	-1
O=C(c1cc2nc(-c3ccc(Br)cc3)cc(C(F)(F)F)n2n1)N1CCCCC1	2	1	-5	0
CC1(C)Cc2c(cnn2-c2ccccc2)C(=O)/C1=N/NC(=O)c1cccnc1	-9	-1	2	0
COc1ccc(OC)c(C2CC(=O)c3c([nH]c(C(=O)OC(C)C)c3C)C2)c1 (configuration not stated)	0	1	50*	0
c1n[nH]c(-c2ccc3cnc(Nc4ccc(-n5cnc(N6CCOCC6)n5)cc4)nc3c2)n1	16	3	65*	0
c1cc2c(cc1Nc1nc(N3CCCCC3)nc(N3CCCCC3)n1)OCO2	1	-2	-5	2.2*
CCOc1ccc(Nc2ncnc3nc[nH]c23)cc1	2	-2	51*	0
COc1cc(NC(=O)C2CC(=O)c3ccccc3C2)ccc1-c1cn[nH]c1 (configuration not stated)	-4	1	48*	0
O=C(Cn1c(=O)c2cccn2c2cccnc21)NCc1ccc(F)cc1	10	0	-8	1
Nc1ncc(N=Nc2cc(C(=O)O)ccc2Cl)s1	9	-2	3	0
O=c1oc(-c2ccccc2F)nc2sc3c(c12)CCCC3	8	0	0	0
CC(C)(CO)NC(=O)c1cc(-c2ccc(Cl)cc2Cl)on1	-15	-1	48*	0
Cc1ccc(/C=C/C(=O)NCCC(C)C)cc1	-25	-2	-68	0
COCCCNC(=O)/C(C#N)=C/c1cn(Cc2ccccc2)c2ccccc12	5	3	44*	1
CCC(C)C(=O)Nc1ccc(-c2nc3ccccc3o2)cc1 (configuration not stated)	-7	-3	38*	0
COc1ccc(CCNC(=O)CCCCCn2c(=O)[nH]c3ccccc3c2=O)cc1OC	1	0	1	0
CN(CCc1ccccn1)Cc1cccc2ccccc12	-2	-1	14	0
Cc1ccc2oc(-c3ccc(N)cc3)nc2c1	5	-7	69*	0
